HEK cytotox = kills HEK 293 cells; HEK 293 viability, ATP luminescence (CellTiter-Glo), 48-72 h; Potency, µM (doses to about 115 µM), actives largely listed as inhibitors; actives 6.6% (n = 94,000); AID 1345083; also: nearly all actives have a fitted effect of over 60% in size
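Pintool-delivered compounds were incubated with HEK 293 cells (250 cells/well) at 37 degree Celsius for 48 or 72 hr. ATP-dependent luminescence (CellTiter-Glo) then reported remaining viable cells.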
hNpr1 antagonist = blocks ANP-stimulated signaling of human Npr1 receptor; HEK293 hNpr1 GloSensor cGMP, ANP-stimulated luminescence; Potency, µM (series often up to 46.3 µM), actives largely listed as inhibitors; actives 1.6% (n = 76,000); calls by dose curve; also: nearly all actives have a fitted effect of over 60% in size
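HEK293 cells stably expressing human Npr1 and cGMP GloSensor pGS-40F, loaded 2 h with 2% GloSensor reagent, given compound 30 min at room temperature. Luminescence read before and 20 min after 0.1 nM hNppA.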
SNCA expr inh = inhibitors of alpha-synuclein (SNCA) gene expression; HEK-293 SNCA-luciferase knock-in, luminescence, 24 h; Potency, µM (highest dose often 57.2 µM), usual class: inhibitors; actives 0.17% (n = 140,000); AID 1671194; also: nearly all actives have a fitted effect of over 45% in size
Luciferase inh = blocks purified firefly luciferase enzyme activity; P08659; purified P. pyralis luciferase, luminescence, biochemical; Potency, µM (titrated, usually from 115 µM), usual class: inhibitors; actives 2.5% (n = 76,000); AID 1347043; also: nearly all actives have a fitted effect of over 65% in size
Target sequence (P08659 whole entry, looked up): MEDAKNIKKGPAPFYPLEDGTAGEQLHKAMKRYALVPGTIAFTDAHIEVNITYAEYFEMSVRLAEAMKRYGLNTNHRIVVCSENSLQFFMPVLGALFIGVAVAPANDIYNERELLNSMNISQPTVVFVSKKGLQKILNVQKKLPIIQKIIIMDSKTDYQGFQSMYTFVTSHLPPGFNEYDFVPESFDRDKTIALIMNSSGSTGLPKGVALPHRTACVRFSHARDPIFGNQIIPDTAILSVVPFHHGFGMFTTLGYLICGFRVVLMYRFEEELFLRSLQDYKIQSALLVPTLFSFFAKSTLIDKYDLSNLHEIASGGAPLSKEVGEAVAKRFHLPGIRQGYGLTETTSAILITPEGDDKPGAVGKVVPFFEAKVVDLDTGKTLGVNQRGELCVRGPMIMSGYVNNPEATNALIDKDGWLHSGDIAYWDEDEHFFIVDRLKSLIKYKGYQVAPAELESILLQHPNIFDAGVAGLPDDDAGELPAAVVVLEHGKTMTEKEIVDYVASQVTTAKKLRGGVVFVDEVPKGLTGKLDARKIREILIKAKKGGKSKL
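Luminescence read by CCD imaging after purified firefly luciferase (10nM final) was added to substrate buffer holding 10uM D-luciferin and 10uM ATP, pH 7.5, pre-dosed with compound.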
NIH3T3 tox = kills NIH 3T3 cells. NIH 3T3 viability, CellTiter-Glo ATP luminescence, 48-72 h. actives 4.3% (n = 94,000). Potency, µM (titrated, usually from 96.7 µM), usual class: inhibitors; also: nearly all actives have a fitted effect of over 55% in size
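Cytotoxicity was measured by CellTiter-Glo ATP luminescence after 48 or 72 h compound exposure at 37 °C. Mouse NIH 3T3 fibroblasts were seeded at 400 cells/well and dosed by 23 nL pin transfer.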
SNCA viab count = reduces viability of HEK-293 SNCA reporter cells | Potency, µM (series often up to 57.1 µM), usual class: cytotoxic | HEK-293-SNCA-luc viability, GF-AFC fluorescence, 24 h | actives 0.12% (n = 150,000) | AID 1671193; also: nearly all actives have a fitted effect of over 30% in size
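Cytotoxicity counterscreen: after 24 h compound treatment of genome-edited SNCA-luciferase HEK-293 cells, live-cell protease substrate GF-AFC read by fluorescence after 30 min; activity scaled between DMSO (0%) and medium-only (-100%), curves Hill-fitted.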
Large screens that a line does not name were inactive. The list is not random: actives were taken first. Their share in the collection is about 7.2%. Unless noted, calls follow the shape of the dose curve; as a rule, active = well fitted curve in the direction sought with a large enough effect; inconclusive = small, poorly fitted or top-dose-only effect, or another doubt; inactive = no such curve, though single readings can be large; an effect the other way counts as inactive or inconclusive.

O=C(c1ccc2c(c1)OCO2)N1CCC2(CC1)N=C(c1ccc(Cl)cc1)NO2	HEK cytotox inconclusive, hNpr1 antagonist inconclusive
O=C(Nc1cccc2ccccc12)O[C@@H]1CO[C@H]2[C@@H]1OC[C@@H]2NC(=S)Nc1cccc2ccccc12	HEK cytotox inconclusive, NIH3T3 tox inconclusive
OCc1ccc(CN2C[C@H](O)C[C@H]2c2nc(-c3cccnc3)no2)o1	HEK cytotox inconclusive
CC(C)c1ccc(CN2CCc3ncc(C(=O)Nc4ccccc4)n3CC2)cc1	HEK cytotox 32µM, SNCA expr inh inconclusive, NIH3T3 tox 28µM
COCCNC(=O)[C@@H]1C[C@H](Oc2cccnc2)CN1C(=O)c1ccccn1	none
Cc1nn(-c2ccccc2)c2c1C(C(C)C)N(C1CN(C(=O)Cc3cccc(Cl)c3)C1)C2=O (stereo unspecified)	HEK cytotox 25µM, NIH3T3 tox 25µM (no result: hNpr1 antagonist, SNCA expr inh, Luciferase inh, SNCA viab count)
COc1cccc(-c2cc(C3CCN(C(=O)Nc4cc(Cl)ccc4C)CC3)[nH]n2)c1	HEK cytotox 45µM, Luciferase inh inconclusive, NIH3T3 tox inconclusive
Cc1ccc(Nc2ccnc(N3CCC(NC(=O)NC(C)C)CC3)n2)cc1	HEK cytotox inconclusive, NIH3T3 tox inconclusive (no result: hNpr1 antagonist, Luciferase inh)
COc1ccc(-c2cnc3n[nH]c(-c4ccc(F)cc4C)c3n2)cc1OC	HEK cytotox 28µM, NIH3T3 tox 28µM
Cn1ncc2c(C(=O)NCCc3ccc(Cl)cc3)cc(-c3ccccc3C(F)(F)F)nc21	HEK cytotox 40µM, NIH3T3 tox 32µM (no result: hNpr1 antagonist, SNCA expr inh, Luciferase inh, SNCA viab count)
Cc1ccc2[nH]c(=O)c(CCC(=O)N3CCCCC3)cc2c1	Luciferase inh 40µM
Cc1cc2cc(-c3c(C)noc3C)nc(N(C)C)c2o1	HEK cytotox 100µM, NIH3T3 tox inconclusive
CNC(=O)CCn1ncc2cc(OCc3ccccc3-c3cnn(C)c3)ccc21	HEK cytotox inconclusive, NIH3T3 tox inconclusive
Cc1ccc(NC(=O)c2ccc(CN3C(=O)NC4(CCOCC4)C3=O)cc2)cc1	HEK cytotox inconclusive, Luciferase inh 15.8µM
CCn1nccc1C(=O)N1CC(Oc2ccc(-c3nc(-c4ccccc4)no3)cc2)C1	HEK cytotox 11.2µM, hNpr1 antagonist 4.47µM, SNCA expr inh inconclusive, Luciferase inh inconclusive, NIH3T3 tox inconclusive, SNCA viab count inconclusive
O=C(NC1CCCCC1)c1ccc2nnc(-c3cc(C(F)(F)F)cc(C(F)(F)F)c3)n2c1	HEK cytotox 35µM, NIH3T3 tox 32µM (no result: hNpr1 antagonist, Luciferase inh)
Cc1ncsc1C(=O)N1CCC2(CC1)OC(=O)N(Cc1ccccc1)C2(C)c1cccnc1 (stereo unspecified)	NIH3T3 tox 22.4µM
COc1ccc(CN2CCCC(COc3ccccc3C(=O)NC(C)C)C2)c(OC)c1 (stereo unspecified)	HEK cytotox inconclusive
Cc1nc(N2CCC(NC(=O)c3ccccn3)CC2)cc(C(F)(F)F)n1	HEK cytotox inconclusive, hNpr1 antagonist inconclusive, SNCA expr inh inconclusive, NIH3T3 tox inconclusive
Cc1ccc(-c2ccnc(N(C)CC3CC(=O)N(C(C)(C)C)C3)n2)c(C)n1 (stereo unspecified)	HEK cytotox 79.4µM, NIH3T3 tox inconclusive
COc1cccc(-c2ccc(C(=O)NCCNC(=O)Cc3ccccn3)cc2)c1	HEK cytotox inconclusive (no result: hNpr1 antagonist, SNCA expr inh, Luciferase inh, SNCA viab count)
COc1cccc(CN2CCCCCCNC(=O)CC2c2ccccc2)c1 (stereo unspecified)	HEK cytotox inconclusive, NIH3T3 tox inconclusive
O=C(NCc1ccc(C(F)(F)F)cc1)C1CCN(C(=O)c2ccc(-c3cncnc3)cc2)CC1	HEK cytotox inconclusive, NIH3T3 tox 17.8µM (no result: hNpr1 antagonist, SNCA expr inh, Luciferase inh, SNCA viab count)
CCOC(=O)c1ccc(NC(=O)N2Cc3[nH]cnc3C[C@H]2c2nc(-c3ccc(OC(F)(F)F)cc3)no2)cc1	HEK cytotox inconclusive, SNCA expr inh inconclusive, Luciferase inh inconclusive, NIH3T3 tox 25µM
OCC1CN(Cc2cc(F)cc(Br)c2)CC12CCNCC2 (stereo unspecified)	HEK cytotox 32µM, NIH3T3 tox inconclusive
O=C(CSCc1ccc(F)cc1)N1CCc2c([nH]c3ccccc23)C1c1ccc(Cl)cc1 (stereo unspecified)	SNCA expr inh 10µM (no result: HEK cytotox, hNpr1 antagonist, Luciferase inh, NIH3T3 tox)
c1cc(N2CCCCC2)ccc1-c1n[nH]c(C2CCOC2)n1 (stereo unspecified)	Luciferase inh 6.3µM, NIH3T3 tox inconclusive
O=C1OCC2(CCN(Cc3c[nH]c4ccccc34)C2)N1Cc1ccccc1 (stereo unspecified)	HEK cytotox inconclusive, NIH3T3 tox 89µM
COc1ccccc1N1CCN(C(=O)CCc2ccccc2C)CC1=O	none
O=C1CCN(S(=O)(=O)c2ccccc2)CCCC(C(=O)NCCCN2CCOCC2)CCN1 (stereo unspecified)	none
CN(Cc1ccc(F)cc1)c1ccc2ncc(Nc3ccc4c(c3)OCCO4)n2n1	HEK cytotox 40µM, NIH3T3 tox inconclusive
O=C(c1ccccc1)N1CCc2nc(-c3ccc(Cl)cc3)nc(-c3ccccc3)c2C1	HEK cytotox 22µM, NIH3T3 tox inconclusive
CCCNC(=O)N1CCC2(CC1)N(c1ccccc1)C(=O)CS2=O (stereo unspecified)	NIH3T3 tox inconclusive (no result: hNpr1 antagonist, Luciferase inh)
O=C(Nc1cccnc1)c1nc2c(o1)CCN(Cc1ccc(F)c(F)c1)CC2	HEK cytotox inconclusive, hNpr1 antagonist 28µM, Luciferase inh 71µM, NIH3T3 tox inconclusive
O=C(c1ccccn1)C1CCCN(C(=O)c2cnc(-c3cccnc3)nc2)C1 (stereo unspecified)	none
CN(Cc1cccnc1)Cc1cccc(C(F)(F)F)c1	none (no result: hNpr1 antagonist, Luciferase inh)
Cc1nn(-c2ccc(F)cc2)c(Oc2ccccc2F)c1CCC(=O)NCc1ccco1	HEK cytotox inconclusive, NIH3T3 tox 35µM
O=C(NCc1ccc(F)c(F)c1)C1CCc2nnc(-c3cccc(C(F)(F)F)c3)n21 (stereo unspecified)	HEK cytotox inconclusive (no result: hNpr1 antagonist, Luciferase inh)
COc1ccc(Nc2cnc3ccc(-c4ccccc4)nn23)cc1	HEK cytotox 71µM, Luciferase inh inconclusive, NIH3T3 tox inconclusive
CCCNC(=O)C1CC(c2ccccc2F)=NO1 (stereo unspecified)	none
Cc1ccc(NC(=O)c2cc3c(N4CCSCC4)nc(C)cn3n2)c(C)c1	HEK cytotox inconclusive
COc1cc(NC(=O)Cn2c(-c3ccc(F)cc3)nc(C)c(CCO)c2=O)cc(OC)c1OC	SNCA viab count inconclusive
Cc1ccc(C(=O)N2CCCC(n3cc(-c4nc(C5CC5)no4)nn3)C2)s1 (stereo unspecified)	HEK cytotox inconclusive

Compound activity deposited in PubChem by National Center for Advancing Translational Sciences (NCATS).
